Reference: ChEMBL document CHEMBL2218924, “A broad activity screen in support of a chemogenomic map for kinase signalling research and drug discovery” (Biochem J, 2013)

Experiments:
[1] = biological target: T1, Tyrosine-protein kinase ITK/TSK (Homo sapiens) (UniProt Q08881); conditions: at 10 µM
T1 sequence (whole entry): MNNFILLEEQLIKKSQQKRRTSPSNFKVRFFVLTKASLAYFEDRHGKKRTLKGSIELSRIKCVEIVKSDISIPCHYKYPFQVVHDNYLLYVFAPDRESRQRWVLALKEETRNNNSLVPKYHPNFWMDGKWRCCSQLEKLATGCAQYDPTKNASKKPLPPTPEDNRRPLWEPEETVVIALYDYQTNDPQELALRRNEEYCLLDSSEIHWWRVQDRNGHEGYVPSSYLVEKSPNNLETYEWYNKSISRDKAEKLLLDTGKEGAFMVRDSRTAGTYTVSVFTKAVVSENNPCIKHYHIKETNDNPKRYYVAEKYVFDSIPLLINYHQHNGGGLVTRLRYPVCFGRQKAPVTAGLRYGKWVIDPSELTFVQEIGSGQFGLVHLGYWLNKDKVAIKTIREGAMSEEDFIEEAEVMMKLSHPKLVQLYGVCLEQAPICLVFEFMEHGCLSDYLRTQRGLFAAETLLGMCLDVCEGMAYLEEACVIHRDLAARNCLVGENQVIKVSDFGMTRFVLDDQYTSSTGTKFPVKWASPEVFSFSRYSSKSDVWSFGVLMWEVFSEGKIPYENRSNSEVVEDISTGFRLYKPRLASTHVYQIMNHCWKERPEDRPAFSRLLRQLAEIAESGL

[2] = biological target: Tyrosine-protein kinase JAK2 (Homo sapiens) (UniProt O60674); conditions: at 1 µM
Sequence of Tyrosine-protein kinase JAK2 (Homo sapiens) (O60674 whole entry): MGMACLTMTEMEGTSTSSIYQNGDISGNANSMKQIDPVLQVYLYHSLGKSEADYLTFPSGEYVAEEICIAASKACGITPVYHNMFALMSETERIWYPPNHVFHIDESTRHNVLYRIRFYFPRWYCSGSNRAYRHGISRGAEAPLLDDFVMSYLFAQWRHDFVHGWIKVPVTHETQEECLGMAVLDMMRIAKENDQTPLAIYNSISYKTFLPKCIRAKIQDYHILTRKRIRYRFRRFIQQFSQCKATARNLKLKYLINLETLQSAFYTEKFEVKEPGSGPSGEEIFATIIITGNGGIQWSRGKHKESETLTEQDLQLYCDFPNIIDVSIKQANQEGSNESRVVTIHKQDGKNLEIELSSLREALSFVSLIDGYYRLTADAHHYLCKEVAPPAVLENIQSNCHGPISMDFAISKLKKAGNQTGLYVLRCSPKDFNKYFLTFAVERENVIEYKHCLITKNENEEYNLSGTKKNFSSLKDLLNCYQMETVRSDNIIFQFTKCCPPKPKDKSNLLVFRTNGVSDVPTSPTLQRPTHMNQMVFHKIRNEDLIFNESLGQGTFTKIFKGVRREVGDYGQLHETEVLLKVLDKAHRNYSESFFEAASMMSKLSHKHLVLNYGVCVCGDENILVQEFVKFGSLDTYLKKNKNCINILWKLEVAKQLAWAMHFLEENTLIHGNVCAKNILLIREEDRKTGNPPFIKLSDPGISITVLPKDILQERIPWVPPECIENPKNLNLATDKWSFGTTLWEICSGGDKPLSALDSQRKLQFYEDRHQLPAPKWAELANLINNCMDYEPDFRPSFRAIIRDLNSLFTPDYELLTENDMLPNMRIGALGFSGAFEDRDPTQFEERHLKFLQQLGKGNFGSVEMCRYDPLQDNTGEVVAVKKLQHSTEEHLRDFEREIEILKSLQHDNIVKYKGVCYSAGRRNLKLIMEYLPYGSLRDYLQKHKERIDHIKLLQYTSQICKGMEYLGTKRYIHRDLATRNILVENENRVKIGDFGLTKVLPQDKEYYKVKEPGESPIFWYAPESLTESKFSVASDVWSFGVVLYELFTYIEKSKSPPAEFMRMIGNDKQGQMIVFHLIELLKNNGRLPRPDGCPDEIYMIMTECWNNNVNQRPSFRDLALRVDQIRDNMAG

[3] = biological target: Tyrosine-protein kinase JAK2 (Homo sapiens) (UniProt O60674); conditions: at 10 µM
[4] = biological target: T2, Tyrosine-protein kinase JAK3 (Homo sapiens) (UniProt P52333); conditions: at 1 µM
T2 sequence (whole entry): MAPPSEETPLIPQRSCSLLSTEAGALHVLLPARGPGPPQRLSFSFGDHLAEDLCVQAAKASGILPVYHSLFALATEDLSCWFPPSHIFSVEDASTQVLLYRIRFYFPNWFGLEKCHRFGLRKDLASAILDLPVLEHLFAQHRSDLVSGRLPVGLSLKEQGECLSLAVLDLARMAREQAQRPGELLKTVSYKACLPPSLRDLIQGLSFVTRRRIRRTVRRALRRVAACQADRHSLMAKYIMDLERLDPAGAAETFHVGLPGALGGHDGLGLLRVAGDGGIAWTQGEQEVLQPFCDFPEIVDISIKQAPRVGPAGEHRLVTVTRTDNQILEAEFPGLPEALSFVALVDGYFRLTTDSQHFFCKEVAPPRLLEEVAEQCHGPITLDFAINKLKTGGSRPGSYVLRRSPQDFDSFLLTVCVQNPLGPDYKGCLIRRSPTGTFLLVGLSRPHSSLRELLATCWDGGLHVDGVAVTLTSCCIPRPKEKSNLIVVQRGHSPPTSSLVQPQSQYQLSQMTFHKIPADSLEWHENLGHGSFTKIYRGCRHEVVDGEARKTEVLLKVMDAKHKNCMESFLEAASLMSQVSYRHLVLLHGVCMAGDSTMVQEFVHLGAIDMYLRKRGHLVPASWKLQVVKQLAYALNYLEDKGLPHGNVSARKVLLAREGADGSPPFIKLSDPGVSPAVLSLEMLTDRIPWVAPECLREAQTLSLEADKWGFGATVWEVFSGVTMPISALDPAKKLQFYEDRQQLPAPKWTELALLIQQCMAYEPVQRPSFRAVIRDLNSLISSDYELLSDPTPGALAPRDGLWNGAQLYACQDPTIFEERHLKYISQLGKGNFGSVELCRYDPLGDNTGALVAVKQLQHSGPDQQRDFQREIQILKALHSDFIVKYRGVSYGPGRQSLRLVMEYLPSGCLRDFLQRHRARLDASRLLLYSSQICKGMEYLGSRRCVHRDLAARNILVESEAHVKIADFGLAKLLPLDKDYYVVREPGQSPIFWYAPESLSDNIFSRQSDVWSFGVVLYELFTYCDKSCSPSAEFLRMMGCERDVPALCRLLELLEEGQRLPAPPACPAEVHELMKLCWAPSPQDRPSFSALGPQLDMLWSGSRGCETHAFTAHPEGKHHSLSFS

[5] = biological target: T2, Tyrosine-protein kinase JAK3 (Homo sapiens); conditions: at 10 µM
[6] = biological target: Mitogen-activated protein kinase 8 (Homo sapiens) (UniProt P45983); conditions: at 1 µM
Sequence of Mitogen-activated protein kinase 8 (Homo sapiens) (P45983 whole entry): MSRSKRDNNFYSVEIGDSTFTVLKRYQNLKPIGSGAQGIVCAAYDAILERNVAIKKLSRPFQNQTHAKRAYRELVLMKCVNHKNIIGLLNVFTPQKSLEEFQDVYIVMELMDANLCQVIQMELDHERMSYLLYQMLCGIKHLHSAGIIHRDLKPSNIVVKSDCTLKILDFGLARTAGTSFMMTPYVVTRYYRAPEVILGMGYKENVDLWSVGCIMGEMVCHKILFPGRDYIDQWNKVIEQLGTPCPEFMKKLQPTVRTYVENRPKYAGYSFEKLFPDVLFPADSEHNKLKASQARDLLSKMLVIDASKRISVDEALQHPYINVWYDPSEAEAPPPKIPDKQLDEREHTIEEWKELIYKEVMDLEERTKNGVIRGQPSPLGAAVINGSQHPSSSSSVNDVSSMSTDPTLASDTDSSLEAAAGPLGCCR

[7] = biological target: Mitogen-activated protein kinase 8 (Homo sapiens) (UniProt P45983); conditions: at 10 µM
[8] = biological target: Mitogen-activated protein kinase 9 (Homo sapiens) (UniProt P45984); conditions: at 1 µM
Sequence of Mitogen-activated protein kinase 9 (Homo sapiens) (P45984 whole entry, looked up): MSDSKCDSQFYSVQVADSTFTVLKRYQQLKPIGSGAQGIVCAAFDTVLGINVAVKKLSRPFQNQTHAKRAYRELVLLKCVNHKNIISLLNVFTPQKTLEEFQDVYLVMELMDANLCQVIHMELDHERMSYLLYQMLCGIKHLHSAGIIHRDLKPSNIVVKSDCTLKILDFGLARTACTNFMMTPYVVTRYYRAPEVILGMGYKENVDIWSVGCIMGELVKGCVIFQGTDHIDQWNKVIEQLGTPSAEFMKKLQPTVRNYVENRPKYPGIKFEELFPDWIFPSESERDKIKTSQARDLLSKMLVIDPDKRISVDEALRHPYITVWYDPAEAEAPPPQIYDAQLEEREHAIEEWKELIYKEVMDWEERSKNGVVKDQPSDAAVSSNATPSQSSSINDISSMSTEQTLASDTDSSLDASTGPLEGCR

[9] = biological target: Mitogen-activated protein kinase 9 (Homo sapiens) (UniProt P45984); conditions: at 10 µM
[10] = biological target: Mitogen-activated protein kinase 10 (Homo sapiens) (UniProt P53779); conditions: at 1 µM
Sequence of Mitogen-activated protein kinase 10 (Homo sapiens) (P53779 whole entry): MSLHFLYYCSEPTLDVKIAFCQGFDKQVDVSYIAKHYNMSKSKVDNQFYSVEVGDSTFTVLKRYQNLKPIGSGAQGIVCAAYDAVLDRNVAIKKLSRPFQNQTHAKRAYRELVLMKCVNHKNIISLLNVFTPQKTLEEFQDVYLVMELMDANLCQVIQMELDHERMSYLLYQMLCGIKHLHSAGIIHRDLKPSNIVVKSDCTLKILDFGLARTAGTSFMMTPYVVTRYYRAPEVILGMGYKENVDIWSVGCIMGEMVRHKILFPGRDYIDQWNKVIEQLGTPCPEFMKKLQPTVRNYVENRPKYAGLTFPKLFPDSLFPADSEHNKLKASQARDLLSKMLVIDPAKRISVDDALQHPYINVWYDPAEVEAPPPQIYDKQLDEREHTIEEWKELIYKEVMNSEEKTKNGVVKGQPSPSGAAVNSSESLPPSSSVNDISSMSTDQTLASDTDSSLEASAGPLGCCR

O=C1NC(=O)c2c1c1c3ccccc3[nH]c1n1cncc21
residual activity [1]: 44% | residual activity [2]: 97% | residual activity [3]: 93% | residual activity [4]: 83% | residual activity [5]: 58% | residual activity [6]: 89% | residual activity [7]: 75% | residual activity [8]: 67% | residual activity [9]: 49% | residual activity [10]: 25%

O=c1cc(N2CCOCC2)oc2c1ccc1ccccc12
residual activity [1]: 94% | residual activity [4]: 100% | residual activity [5]: 108% | residual activity [6]: 103% | residual activity [7]: 87% | residual activity [8]: 110% | residual activity [9]: 97%

O=c1cc(N2CCNCC2)oc2c(-c3ccccc3)cccc12
residual activity [1]: 93% | residual activity [3]: 101% | residual activity [4]: 94% | residual activity [5]: 78% | residual activity [7]: 84% | residual activity [9]: 97% | residual activity [10]: 73%

CC(C)(C)c1nc2c3ccc(F)cc3c3c(=O)[nH]ccc3c2[nH]1
residual activity [1]: 66% | residual activity [2]: -1% | residual activity [3]: 1% | residual activity [4]: 1% | residual activity [5]: 1% | residual activity [6]: 32% | residual activity [7]: 9% | residual activity [10]: -2%

CCCCc1c(-c2ccc(O)cc2)[nH]c2nccnc12
residual activity [1]: 38% | residual activity [2]: 62% | residual activity [3]: 63% | residual activity [4]: 80% | residual activity [5]: 26% | residual activity [8]: 97% | residual activity [9]: 98% | residual activity [10]: 56%

O=C1Cc2c([nH]c3ccc(Br)cc23)-c2ccccc2N1
residual activity [2]: 100% | residual activity [3]: 71% | residual activity [5]: 71% | residual activity [6]: 95% | residual activity [7]: 88% | residual activity [8]: 87% | residual activity [9]: 97%

CCN1/C(=C/C(C)=O)Sc2ccc(OC)cc21
residual activity [10]: 65%

CC(C)N(CCC(=O)c1ccc2ccccc2c1)Cc1ccccc1
residual activity [4]: 78% | residual activity [5]: 45% | residual activity [7]: 57% | residual activity [9]: 86% | residual activity [10]: 80%

Cc1cc(C)c(/C=C2\C(=O)Nc3ccccc32)[nH]1
residual activity [8]: 102% | residual activity [9]: 101%

Nc1n[nH]c2nc3ccccc3nc12
residual activity [2]: 98% | residual activity [3]: 91% | residual activity [8]: 100% | residual activity [9]: 84% | residual activity [10]: 80%

O=C(NC(NC(=S)Nc1ccc(F)c([N+](=O)[O-])c1)C(Cl)(Cl)Cl)C(c1ccccc1)c1ccccc1 (centres undefined)
residual activity [5]: 78% | residual activity [7]: 102% | residual activity [10]: 92%

COc1ccc(CNC(=O)Nc2ncc([N+](=O)[O-])s2)cc1
residual activity [10]: 65%

O=C1Cc2c([nH]c3ccc([N+](=O)[O-])cc23)-c2ccccc2N1
residual activity [3]: 106% | residual activity [4]: 101% | residual activity [5]: 101% | residual activity [6]: 109% | residual activity [8]: 104% | residual activity [9]: 101% | residual activity [10]: 70%

COc1ccc(-c2cnc3c(-c4ccsc4)cnn3c2)cc1
residual activity [5]: 92% | residual activity [8]: 100% | residual activity [9]: 100% | residual activity [10]: 88%

NC(=O)c1ccc(-c2nc(-c3ccc4c(c3)OCCO4)c(-c3ccccn3)[nH]2)cc1
residual activity [6]: 117% | residual activity [7]: 87%

CC(C)[C@H](CO)Nc1nc(Nc2cc(N)cc(Cl)c2)c2ncn(C(C)C)c2n1
residual activity [5]: 87% | residual activity [10]: 82%

COc1cc2nccc(Oc3ccc(NC(=O)Nc4cc(C)on4)c(Cl)c3)c2cc1OC
residual activity [4]: 100% | residual activity [5]: 48% | residual activity [6]: 120% | residual activity [7]: 109%

O=C1Nc2ccc(Cl)cc2/C1=C/c1cc(Cl)c(O)c(Cl)c1
residual activity [2]: 98% | residual activity [3]: 69% | residual activity [4]: 75% | residual activity [5]: 28% | residual activity [6]: 95% | residual activity [7]: 69% | residual activity [10]: 64%

CN([C@@H](Cc1ccc(OS(=O)(=O)c2cccc3cnccc23)cc1)C(=O)N1CCN(c2ccccc2)CC1)S(=O)(=O)c1cccc2cnccc12
residual activity [5]: 83% | residual activity [8]: 114% | residual activity [9]: 114% | residual activity [10]: 76%

O=C(c1ccccc1)c1ccc(N2CCOCC2)cc1O
residual activity [2]: 92% | residual activity [3]: 99% | residual activity [4]: 91% | residual activity [5]: 82% | residual activity [6]: 116% | residual activity [10]: 83%

O=C1Nc2ccccc2/C1=C\c1c(Cl)[nH]c2ccccc12
residual activity [5]: 85% | residual activity [9]: 76% | residual activity [10]: 83%

O=C1C(Cl)=C(N2C(=O)CCC2=O)C(=O)c2ccccc21
residual activity [4]: 100% | residual activity [5]: 89% | residual activity [6]: 96% | residual activity [7]: 86% | residual activity [8]: 89% | residual activity [9]: 102% | residual activity [10]: 88%

CCOc1nc(NC(=O)Cc2cc(OC)ccc2OC)cc(N)c1C#N
residual activity [6]: -16% | residual activity [7]: -6% | residual activity [8]: -1% | residual activity [9]: -11% | residual activity [10]: -2%

Nc1nccc(-c2c(-c3ccc(F)cc3)ncn2C2CCNCC2)n1
residual activity [4]: 120% | residual activity [5]: 118% | residual activity [10]: 69%

COc1ccc(Cl)cc1NC(=O)Nc1cc(C)nc2ccccc12
residual activity [2]: 124% | residual activity [3]: 155% | residual activity [5]: 145% | residual activity [10]: 85%

N#Cc1c(NC(=O)c2cccc3ccccc23)sc2c1CCCC2
residual activity [3]: 92% | residual activity [8]: 58% | residual activity [9]: 74% | residual activity [10]: 8%

Fc1ccc(-c2nc3n(c2-c2ccncc2)CCS3)cc1
residual activity [2]: 99% | residual activity [3]: 100% | residual activity [7]: 81% | residual activity [8]: 73% | residual activity [9]: 20% | residual activity [10]: 14%

O=C(Nc1ccc(Cl)cc1)c1ccccc1NCc1ccncc1
residual activity [2]: 129% | residual activity [3]: 74% | residual activity [6]: 120% | residual activity [7]: 129% | residual activity [10]: 72%

Oc1cccc(-c2nc(N3CCOCC3)c3oc4ncccc4c3n2)c1
residual activity [7]: 77% | residual activity [10]: 91%

NCCNc1ncc(C(N)=O)c(Nc2cccc(C(F)(F)F)c2)n1
residual activity [4]: 116% | residual activity [5]: 106% | residual activity [8]: 103% | residual activity [9]: 76% | residual activity [10]: 79%

O=C(O)/C=C/c1cc(Br)c(Br)c(Br)c1Br
residual activity [2]: 87% | residual activity [3]: 58% | residual activity [4]: 102% | residual activity [5]: 34% | residual activity [6]: 108% | residual activity [7]: 72% | residual activity [8]: 100% | residual activity [9]: 72% | residual activity [10]: 99%

O=C1NC(=O)C(c2cn(CCCn3ccnc3)c3ccccc23)=C1Nc1ccccc1
residual activity [2]: 103% | residual activity [3]: 39% | residual activity [4]: 15% | residual activity [5]: 2% | residual activity [6]: 109% | residual activity [7]: 79% | residual activity [8]: 110% | residual activity [9]: 80%

O=c1c(-c2ccc(F)cc2)c(-c2ccncc2)[nH]n1-c1ccc(Cl)cc1
residual activity [8]: 7% | residual activity [9]: -10% | residual activity [10]: -2%

O=C1NC(=O)C(c2cn(CCCO)c3ncccc23)=C1c1cnccn1
residual activity [1]: 91% | residual activity [8]: 96% | residual activity [9]: 80% | residual activity [10]: 89%

N#C/C(=C1/Nc2ccccc2S1)c1ccnc(NCCc2cccnc2)n1
residual activity [4]: 95% | residual activity [5]: 48% | residual activity [6]: 67% | residual activity [7]: 55%

O=c1cc(N2CCOCC2)oc2c(-c3ccccc3)cccc12
residual activity [7]: 79% | residual activity [10]: 70%

O=C1NC(=O)C(c2c[nH]c3ccccc23)=C1c1c[nH]c2ccccc12
residual activity [3]: 33% | residual activity [4]: 43% | residual activity [5]: 6% | residual activity [7]: 35% | residual activity [10]: 56%
